Reference: PubChem BioAssay (NCI)
The panel holds about 79,000 compounds, 15% with a hit somewhere; the sample as a whole holds those more often. No stated cut-off is given here; in the data, active means growth inhibition above about 70%; inactive means the rest. Where a SMILES comes first, the peptide text is derived from it. The star is where a group is joined. Cbz = O=C(OCc1ccccc1)*; NHNH2 = NN*

What was measured:
[1] = NCI Yeast Anticancer Drug Screen. Data for the rad50 strain (AID 155);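 further: 0% = growth of vehicle-only cultures of the same strain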; conditions: S. cerevisiae rad50 strain growth inhibition; at 50.0 µM; active compounds read high
Method in brief: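 Cells are treated with compound, grown, and their growth is then scored against vehicle-only cultures of the same repair-deficient yeast strain.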

[2] = NCI Yeast Anticancer Drug Screen. Data for the mec2-1 strain (AID 157); conditions: S. cerevisiae mec2-1 strain, at 50.0 µM, active compounds read high
Method in brief: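 Vehicle-treated cultures served as reference for growth inhibition of compound-exposed mec2-1 yeast.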

[3] = NCI Yeast Anticancer Drug Screen. Data for the sgs1 mgt1 strain (AID 161);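 further: 0% = growth of cultures given vehicle only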; conditions: S. cerevisiae sgs1 mgt1 strain, at 50.0 µM, active compounds read high
Method in brief: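 Genetically altered yeast, compound exposure, growth inhibition relative to vehicle.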

[4] = NCI Yeast Anticancer Drug Screen. Data for the cln2 rad14 strain (AID 165);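 further: 0% = growth equal to vehicle treated cultures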; conditions: S. cerevisiae cln2 rad14 strain, at 50.0 µM, active compounds read high
Method in brief: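 Each compound was tested on cln2 rad14 yeast. Inhibition of growth was calculated against vehicle-exposed controls.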

[5] = NCI Yeast Anticancer Drug Screen. Data for the bub3 strain (AID 167); conditions: S. cerevisiae bub3 mutant strain, at 50.0 µM, active compounds read high
Method in brief: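 Part of a panel of yeast mutants defective in DNA damage repair or cell cycle regulation. Each strain is grown with compound, and inhibition is calculated relative to solvent-treated cultures.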

[6] = NCI Yeast Anticancer Drug Screen. Data for the mlh1 rad18 strain (AID 175); conditions: S. cerevisiae mlh1 rad18 strain growth inhibition; at 50.0 µM; active compounds read high
Method in brief: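 Vehicle-treated cultures served as the reference for growth inhibition in a yeast strain carrying DNA damage repair alterations exposed to each compound.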

Measured: growth inhibition

O=C(Cl)c1cc2ccccc2c2c(=O)c3ccc4cc5ccccc5cc4c3[nH]c12
inactive: [1] -51.6% | [2] -3.2% | [3] -10.4% | [4] -53.8% | [5] -13.2% | [6] -11.6%

CCCCCC(=O)c1ccc2[nH]c3c(C)cc([N+](=O)[O-])c(C)c3c2c1
inactive: [1] 3.65% | [2] -35.6% | [3] -34.6% | [4] -2.8% | [5] -17.2% | [6] -10.3%

CN1C(=O)C(=C2CCCCC2)SC1=S
inactive: [1] 0.55% | [2] 7.8% | [3] -11.6% | [4] -4.3% | [5] 2.8% | [6] 2.15%

c1ccc(-c2c3ccccc3cc3c2ccc2ccccc23)cc1
inactive: [1] -13.4% | [2] -12.2% | [3] -3.95% | [4] 9.25% | [5] 19.5% | [6] 0.55%

Cc1ccc(C(N)=Nc2ccccc2)cc1
inactive: [1] 0.65% | [2] 0% | [3] -0.3% | [4] -2.85% | [5] 3.3% | [6] 23.4%

NC(=O)NC(=O)Cc1ccc(N)cc1
inactive: [1] 4.6% | [2] -9.1% | [3] 1.9% | [4] 1.1% | [5] 4% | [6] -4.9%

Clc1nc(N2CCOCC2)c2[nH]cnc2n1
inactive: [1] -5.9% | [2] 5.7% | [3] 3.9% | [4] -6.1% | [5] 8.8% | [6] 6.25%

CCOC(=O)c1c(C)c2c(n1Cc1ccccc1)CCCC2=O
inactive: [1] 15.5% | [2] 11.4% | [3] 38.5% | [4] 12.7% | [5] 23.9% | [6] 19.4%

O=C1CC(c2ccccc2)S(=O)c2ccccc2N1 (stereo unspecified)
inactive: [1] -7.5% | [2] 5.25% | [3] -9.9% | [4] 26.8% | [5] 11.6% | [6] -1.25%

CCCCCN(C=O)c1ccccc1
inactive: [1] -4.25% | [2] -13.7% | [3] -19.9% | [4] -13.6% | [5] -7.4% | [6] -2.5%

CCCCC(CC)(CC(=O)O)CC(=O)O
inactive: [1] 10.4% | [2] 9.85% | [3] 12.3% | [4] -14.8% | [5] 7.85% | [6] 7.1%

COc1cccc(CCN(CCOC(N)=O)CCOC(N)=O)c1OC
inactive: [1] -10.1% | [2] -5.25% | [3] 2.9% | [4] -7.35% | [5] -4.85% | [6] -2.65%

COc1cc(/C=C/Cc2cc3c(cc2OCCO)OCO3)cc(OC)c1OC
inactive: [1] -1.05% | [2] 0.3% | [3] 7.6% | [4] -11.7% | [5] -4.65% | [6] 19.6%

NC(=O)C1C(=O)NC(=O)C1=O (stereo unspecified)
inactive: [1] -21.5% | [2] -17.9% | [3] -8.75% | [4] -7.7% | [5] -9.75% | [6] -22.4%

Cc1cc2c(cc1Cl)SC(NNc1ccc([N+](=O)[O-])cc1)=NS2(=O)=O
inactive: [1] 34.6% | [2] 2.4% | [3] 4.6% | [4] -7.85% | [5] -19.6% | [6] 26.9%

CC(C)(C)OC(=O)N1CCCC1C(=O)NCCNc1ccc(NCCNC(=O)C2CCCN2C(=O)OC(C)(C)C)c2c1C(=O)c1ccccc1C2=O (stereo unspecified)
inactive: [1] 13.8% | [2] 13.4% | [3] 21.4% | [4] 52.4% | [5] 2.35% | [6] -25%

Cn1cnc([N+](=O)[O-])c1SCC(=O)O
inactive: [1] -36.4% | [2] -0.6% | [3] -29.5% | [4] -22.9% | [5] -17.9% | [6] -3.7%

CN1CNC(=O)c2n[nH]nc21
inactive: [1] -1.25% | [2] 34.5% | [3] -4.15% | [4] -21% | [5] 13.1% | [6] -2.7%

CC(C)(CCC(C)(C)c1ccccc1)c1ccccc1
inactive: [1] -2.7% | [2] -35.7% | [3] -9.2% | [4] -9.75% | [5] -17.9% | [6] -8.25%

O=C(CC(=O)C(F)(F)F)Nc1cccc2ccccc12
inactive: [1] 6.65% | [2] -3.1% | [3] 10.6% | [4] -84.5% | [5] 0.1% | [6] 1.05%

CCCCNC1(N(C)C)N=C(N(C)C)N=C(N(C)C)O1 (stereo unspecified)
inactive: [1] -2.2% | [2] -1.4% | [3] -1.05% | [4] 17.8% | [5] 8.35% | [6] -0.45%

COc1c(Cl)cc(Cl)cc1C(c1cc(Cl)cc(Cl)c1OC)C(Cl)(Cl)Cl
inactive: [1] -3.25% | [2] -6.1% | [3] 4.6% | [4] -5% | [5] -3.6% | [6] 7.1%

O=[N+]([O-])c1cc([N+](=O)[O-])c(/C=C/c2ccccc2Cl)cc1/C=C/c1ccccc1Cl
inactive: [1] -10.2% | [2] 13.4% | [3] 15.8% | [4] -19.6% | [5] 0.05% | [6] 0.5%

CC1(C)C2CCC(=O)C1C(OCc1ccccc1)C2 (stereo unspecified)
inactive: [1] -22.1% | [2] 15.7% | [3] -21.1% | [4] -0.85% | [5] -11.6% | [6] -47.4%

CC1=CC(C)=C(C#N)C2=S=C(c3ccccc3)C(=O)N12
inactive: [1] 6% | [2] 14.8% | [3] 22.5% | [4] 29.1% | [5] 19.9% | [6] 22.1%

Cc1ccc(S(=O)(=O)Nc2ccccc2-c2nc3ccc([N+](=O)[O-])cc3c(=O)o2)cc1
inactive: [1] 35.6% | [2] 36.2% | [3] 22.1% | [4] 1.1% | [5] 11.8% | [6] 45.2%

OC(CI)C1OCOC2COCOC21 (stereo unspecified)
inactive: [1] -3.2% | [2] 4.5% | [3] 13.1% | [4] -4% | [5] 16.1% | [6] -3.75%

CCN1CCCC(Cl)C1 (stereo unspecified)
inactive: [1] 12.8% | [2] -41% | [3] 14.7% | [4] -0.5% | [5] -12.4% | [6] 5.95%

COC(=O)c1cc(=O)c2scc(C)[n+]2[nH]1
inactive: [1] -5.4% | [2] -10.8% | [3] 18.9% | [4] 9.55% | [5] -3.05% | [6] -5.3%

OC1(C(O)(c2ccc(-c3ccccc3)cc2)c2ccc(-c3ccccc3)cc2)CCCCC1
inactive: [1] -11% | [2] -7.85% | [3] -34% | [4] -14.6% | [5] -26.4% | [6] -0.5%

O=C(O)CCCCCCCCCCOc1ccc(Cl)cc1
inactive: [1] 24.2% | [2] -7.9% | [3] 10.1% | [4] -3.45% | [5] 11% | [6] -33.6%

CCN1CC(C(=O)NC(C)C(=O)O)Cc2ccccc21 (stereo unspecified)
inactive: [1] 7.2% | [2] -1.25% | [3] 9.15% | [4] -31% | [5] 1.45% | [6] -8%

COC(=O)CC(NC(=O)OCc1ccccc1)C(=O)NC(CC(=O)OC)C(=O)NC(CC(=O)OC)C(=O)NC(CC(=O)OC)C(=O)NC(CC(=O)OC)C(=O)NC(CC(=O)OC)C(=O)NN (stereo unspecified) (Cbz-D(OMe)D(OMe)D(OMe)D(OMe)D(OMe)D(OMe)-NHNH2; configuration not given here)
inactive: [1] -18.6% | [2] -16.9% | [3] -24.6% | [4] 20.6% | [5] 25.7% | [6] -18.5%

C=CCS(=O)(=O)c1ccc(Cl)cc1
inactive: [1] 1.95% | [2] 2.25% | [3] -20.5% | [4] -24.6% | [5] 0.95% | [6] -22.2%

CN(C)CCCN1C=CC(=C2C(=O)c3ccccc3C2=O)C=C1
inactive: [1] 3.1% | [2] 20.8% | [3] 10.3% | [4] 34.9% | [5] 8.5% | [6] -0.95%

CC(C)C12Cc3c(ccc4ccccc34)OC1(C)Oc1ccc3ccccc3c1C2 (stereo unspecified)
inactive: [1] 18.6% | [2] -17.4% | [3] -13.5% | [4] 20.1% | [5] -6.8% | [6] 7.05%

CN1C(=O)CC2(C)c3cc(O)cc(Br)c3N(C)C12 (stereo unspecified)
inactive: [1] 6.6% | [2] -10.5% | [3] 8.45% | [4] 10.5% | [5] -6.25% | [6] 17.7%

Cc1ccc(NC=O)cc1NC=O
inactive: [1] 37.6% | [2] -1.4% | [3] 9.5% | [4] -27.1% | [5] 4.2% | [6] 15.9%

NC(=O)c1cc[cH-]c1.[Fe+2].c1cc[cH-]c1
inactive: [1] -10.1% | [2] 9% | [3] -4.75% | [4] -2.05% | [5] 5.35% | [6] 12.9%

Cc1cnc2[nH]c(-c3cccc4ccccc34)cc(=O)c2c1
inactive: [1] 13.2% | [2] 7% | [3] 16.1% | [4] -6.6% | [5] 14.9% | [6] -21.6%

COc1cccc(N2C(=O)c3c(c4[nH]c5ccccc5c4c4ccc(C(C)(C)C)cc34)C2=O)c1
inactive: [1] -19.2% | [2] -15.1% | [3] -15.4% | [4] 18.3% | [5] -34% | [6] -12.1%
